GPT2 inhibitor – Primary qHTS assay for inhibitors of Glutamate pyruvate transaminase 2 (GPT2); Alanine aminotransferase 2 (Homo sapiens), Q8TD30; Recombinant GPT2, coupled pyruvate oxidase/HRP Amplex Red fluorescence; Potency, µM (titrated, usually from 57.7 µM), inactives show top-dose activity change, negative = inhibition, actives largely listed as inhibitors; hit rate 0.25% among 100,000; further: potency means the concentration at half of the fitted maximal effect; nearly all actives have a fitted effect of over 60% in size
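Inhibition is scored from Amplex Red fluorescence generated when pyruvate oxidase and HRP act on pyruvate released by GPT2. Reactions contain 10ng/uL enzyme, 250uM a-KG and 2mM L-alanine and run 30 min at room temperature.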
IP6K1 inhibitor – Primary qHTS assay for small molecule inhibitors of Inositol hexaphosphate kinase 1 (IP6K1). IP6K1 kinase, ADP-Glo luminescence, 2 h; hits give low values. hit rate 0.81% among 140,000. activity change, % (series mostly up to about 58 µM). Inositol hexakisphosphate kinase 1 (Homo sapiens), Q92551; in the data active means activity change below about -25%
Target sequence (Q92551 whole entry, looked up): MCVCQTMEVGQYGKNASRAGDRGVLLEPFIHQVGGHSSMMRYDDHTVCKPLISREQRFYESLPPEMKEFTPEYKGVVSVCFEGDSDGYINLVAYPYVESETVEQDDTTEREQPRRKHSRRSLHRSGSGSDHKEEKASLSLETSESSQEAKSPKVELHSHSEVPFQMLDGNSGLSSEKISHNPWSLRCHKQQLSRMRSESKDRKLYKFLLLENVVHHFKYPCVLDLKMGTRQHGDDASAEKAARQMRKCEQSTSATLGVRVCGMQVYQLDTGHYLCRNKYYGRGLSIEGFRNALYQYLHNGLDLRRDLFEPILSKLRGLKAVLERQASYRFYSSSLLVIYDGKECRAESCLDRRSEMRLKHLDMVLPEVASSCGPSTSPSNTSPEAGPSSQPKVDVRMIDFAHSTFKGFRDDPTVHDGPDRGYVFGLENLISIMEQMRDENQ
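ADP-Glo luminescence measures ADP made by human IP6K1 during a 2 h RT reaction with ATP/IP6 (mix at 1.3 mM/130 uM); top library doses 57.5 and 19.1 uM final.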
HEK293 viab – GF-AFC viability counterscreen for inhibitors of alpha-synuclein gene (SNCA) expression; HEK-293-SNCA-luc viability, GF-AFC fluorescence, 24 h; Potency, µM (highest dose often 57.1 µM), for the others: at the highest dose activity change, negative = cytotoxicity, most hits filed as cytotoxic; hit rate 0.12% among 150,000; AID 1671193, 2021;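 further: potency means the concentration at half of the fitted maximal effect; 0% = DMSO-treated cells and -100% = medium-only wells without cells; nearly all actives have a fitted effect of over 30% in size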
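HEK-293-SNCA-luc cells (1500/well) plated 24 h, then exposed 24 h to a dilution series; GF-AFC added 30 min at 37C, fluorescence 405/540 nm; normalised to medium-only and DMSO wells, Hill fit.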
SNCA expr inhib – Primary qHTS assay for inhibitors of alpha-synuclein gene (SNCA) expression | Potency, µM (highest dose often 57.2 µM), inactives show at the highest dose activity change, negative = inhibition, most hits filed as inhibitors | hit rate 0.17% among 140,000 | HEK-293 SNCA-luciferase knock-in, luminescence, 24 h;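 further: potency means the concentration at half of the fitted maximal effect; plate controls were DMSO cells for no effect and cell-free wells for full effect; nearly all actives have a fitted effect of over 45% in size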
* marks the source's active call; other numbers are inactive results; i = inactive; ? = inconclusive; · = not tested or not shown; ! = not confirmed by another sample; [ ] = another dose, or the depositor's remark. The list is not random: actives were taken first. Their share in the collection is about 1.1%. Unless noted, the call rests on the fitted dose curve; in most records, active means well fitted curve in the direction sought with a large enough effect; inconclusive means small, poorly fitted or top-dose-only effect, or another doubt; inactive means no such curve, though single readings can be large; an effect the other way counts as inactive or inconclusive. Unless noted, on the % scale 0 is the no-effect control and ±100 the full control effect.

SMILES	GPT2 inhibitor	IP6K1 inhibitor	HEK293 viab	SNCA expr inhib
CCS(=O)(=O)c1ncc(Cl)c(C(=O)N2CCN(c3cccc(Cl)c3)CC2)n1	·	-5.6	3.55µM*	2.24µM*
CC[C@H](CO)Nc1nc(Nc2cccc(-c3ccccn3)c2)c2ncn(C(C)C)c2n1	?	-11.1	-34.5%	·
C1CC(COCCc2noc(C3CNC3)n2)CCO1	-9.4%	-0.1	4.47µM*	?
CNC(=O)c1cccc(-c2cnc(Nc3ccc(F)c(Cl)c3)c3c2CCO3)c1	-13.8%[88.5 µM]	-18.3	?	54.2%[87.6 µM]
CCc1noc(-c2nc(-c3cc(OC)c(OC)c(OC)c3)no2)n1	-3.5%	-18.6	4.5%	-10.7%
Cc1cccc(-n2ncc3c(N4CCCC(C)C4)ncnc32)c1 (stereo unspecified)	·	-6.0	5.4%	3.98µM*
CC(C(=O)NCc1ccccc1Cl)n1ccc2cc(S(=O)(=O)N3CCCCC3)ccc21 (stereo unspecified)	·	37.1	-4.0%	-27.4%
O=C(CCC1CCN(c2cc(NC3CC3)ncn2)CC1)NCc1cc(F)cc(F)c1	i	11.7	9.5%	4.47µM*
COc1ccc(-c2nn(-c3cc(C)ccc3C)c(OC(C)=O)c2-c2ccc(NC(C)=O)cc2)c(OC)c1	2.82µM*	-8.0	1.8%	7.0%
O=C(NCc1ccccc1)c1csc(Nc2ccncn2)n1	-16.3%	-1.3	?	9.61µM*
CCCNC(=O)NC[C@@H]1C=C(C)[C@H](Cc2nc3ccc(OC)cc3[nH]2)C[C@H]1C(C)C	-11.3%[88.5 µM]	-2.5	28.2µM*	?
CCN(CC)CCOc1ccc(Nc2ncc3cc(-c4c(Cl)cccc4Cl)c(=O)n(C)c3n2)cc1	?	·	?	3.04µM*
CCN(CC)C(=O)/C(C#N)=C/c1cc(O)c(O)c([N+](=O)[O-])c1	8.91µM*	-22.8	-12.9%[23.9 µM]	-17.6%[25.6 µM]
Cc1cccc(C(=O)N2CCC(c3nc(C4CCOCC4)no3)C2)c1 (stereo unspecified)	i	9.5	-6.1%	10.1%
Cc1ccc(-n2c(=O)c3c4c(sc3n(CC(=O)Nc3cccc(Cl)c3)c2=O)CCCCC4)cc1C	·	5.6	-3.9%	-0.6%
Cc1ccc(S(=O)(=O)c2ccc([N+](=O)[O-])o2)cc1	4.3%	-8.5	9.47µM*	·
Cc1ccc2c(c1)N1C(=O)OC[C@@H]1CCN(Cc1ccccc1)C2	0.6%[88.5 µM]	-12.6	-2.7%[87.6 µM]	0.6%[87.6 µM]
COc1ccc(NC(=O)c2c(-c3ccc(C)cc3)nnc3ccccc23)cc1Cl	·	7.0	11.3%	37.0%
COc1ccccc1N1CCN(c2nc3c(S(=O)(=O)c4ccc(C)c(C)c4)nnn3c3ccc(Cl)cc23)CC1	·	-27.5*	-4.9%	-3.5%
Nc1nc2c(ncn2COC(CO)CO)c(=O)[nH]1	-21.5%	12.0	-17.5%	0.0857µM*!
O=C(NCc1cccs1)C1CCN(c2ccnc3ccnn23)CC1	-8.8%[88.5 µM]	1.1	-7.5%[87.6 µM]	-25.6%[87.6 µM]
O=C(Nc1cn[nH]c1-c1nc2ccc(CN3CCOCC3)cc2[nH]1)NC1CC1	-3.8%	-1.8	?	24.1µM*
CCNc1nc2c(s1)C(c1cccnc1)CC(=O)N2 (stereo unspecified)	?	-46.1*	-1.9%	22.5%
Cn1cc(C(=O)N2CCN(c3ccccc3)CC2)c(=O)c2cc(S(=O)(=O)N3CCCC3)ccc21	·	7.3	32.1%	15.7%
O=C(CCC1CCN(c2cc(NC3CC3)ncn2)CC1)NCc1ccc(F)cc1	i	17.0	5.4%	?
SMILES	GPT2 inhibitor	IP6K1 inhibitor	HEK293 viab	SNCA expr inhib
O=C(NCc1ccc(Cl)s1)C1CCCN(C2CCN(C(=O)C3CC3)CC2)C1 (stereo unspecified)	i	2.4	6.6%	3.4%
COc1cccc(-c2cncnc2NCc2cccnc2)c1	·	·	3.5%	-25.3%
O=C(CCC1CCN(C(=O)c2ccccc2F)CC1)Nc1ccc(N2CCOCC2)cc1	i	13.2	-6.2%	-15.1%
CC1=C[C@@H](CNC(=O)NC2CCCCC2)[C@H](C(C)C)C[C@H]1Cc1nc2c(C)cccc2[nH]1	-7.3%	8.2	-26.9%	-9.8%
Cc1cc(=O)oc2c(C=O)c(O)ccc12	i	-11.5	2.1%	·
Oc1ccc(C=Cc2cc(O)cc(O)c2)cc1	-27.3%	·	-5.2%	12.1µM*
CC(C)C[C@H](NC(=O)[C@H](Cc1ccccc1)NC(=O)c1cnccn1)B(O)O	i	12.5	?	0.0482µM*
